Values without a mark were called inactive. Inconclusive results are not listed. Where a call stands in place of a potency, no number is given. Calls of active or inactive are those of the source. Unless noted, calls follow the shape of the full dose curve.
How the values were obtained:
[1] = Nuclear factor erythroid 2-related factor 2/antioxidant responsive element (Nrf2/ARE) small molecule agonists: qHTS cell viability counter screen in human keratinocytes (AID 1919968; active = well fitted curve in the direction sought with a large enough effect in the repeat runs; an effect the other way counts as inactive or inconclusive; also: nearly all actives have a fitted effect of over 55% in size; also: potency is read from the fitted curve at half-maximal effect)
Summary of the method: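 KeratinoSens HaCaT cells, 1,500/well, preincubated 5 h, then exposed to compounds in DMSO for 23 h at 37 C/5% CO2. Viability read as CellTiter-Fluor fluorescence after 1 h, in the same wells as the ARE-luciferase read.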

[2] = Nuclear factor erythroid 2-related factor 2/antioxidant responsive element (Nrf2/ARE) small molecule agonists: luciferase reporter gene qHTS assay in human keratinocytes (AID 1919969); also: nearly all actives have a fitted effect of over 35% in size; also: potency is read from the fitted curve at half-maximal effect
[3] = target: KiSS-1 receptor (Homo sapiens) (UniProt Q969F8); experiment: Human kisspeptin (KISS1R) small molecule agonists, calcium flux assay in KISS1R-HEK293 cells (AID 1920064; active = well fitted curve in the direction sought with a large enough effect in the repeat runs; an effect the other way counts as inactive or inconclusive)
KiSS-1 receptor (Homo sapiens), sequence (Q969F8 whole entry, looked up): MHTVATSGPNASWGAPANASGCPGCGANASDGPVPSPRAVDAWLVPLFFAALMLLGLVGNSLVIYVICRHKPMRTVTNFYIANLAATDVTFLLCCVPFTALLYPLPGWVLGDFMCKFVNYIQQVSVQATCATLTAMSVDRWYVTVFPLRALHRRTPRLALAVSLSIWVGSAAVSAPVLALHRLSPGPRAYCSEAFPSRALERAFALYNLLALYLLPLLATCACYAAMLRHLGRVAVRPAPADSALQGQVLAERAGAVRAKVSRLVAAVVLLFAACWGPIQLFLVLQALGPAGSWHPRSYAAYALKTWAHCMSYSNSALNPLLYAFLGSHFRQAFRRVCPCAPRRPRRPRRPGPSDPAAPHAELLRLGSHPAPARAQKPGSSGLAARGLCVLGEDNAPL
Summary of the method: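 HEK293 cells stably expressing human KISS1R were loaded with calcium dye for 1 h at 37 C, then given compound; fluorescence (Ex/Em 480/540) was read kinetically for 3 min. Fifteen concentrations, triplicate.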

[4] = G protein-coupled receptor (GPCR) small molecule agonists, calcium flux assay: HEK293 wild type cell line counter screen (AID 1920065)
Summary of the method: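 Wild-type HEK293 cells plated 18 h, loaded with calcium dye 1 h at 37 C, then compounds added in agonist mode (ATP as positive control). Kinetic fluorescence Ex/Em 480/540 recorded 3 min at 1 sec intervals; 15 concentrations, triplicate.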

[5] = p53 small molecule agonists, cell-based qHTS assay with human liver microsomes (AID 1963577);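 also: p53 response element beta-lactamase reporter cells with liver microsomes plus NADPH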
Summary of the method: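 With metabolic activation: human liver microsomes (0.5 mg/mL final) plus NADPH (0.5 mg/mL final) added alongside compounds to p53RE-bla cells; 16 h 37 C exposure; beta-lactamase read by LiveBLAzer fluorescence.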

[6] = p53 small molecule agonists, cell-based qHTS assay with rat liver microsomes (AID 1963578)
Summary of the method: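 Metabolic activation by rat liver microsomes and NADPH, each 0.5 mg/mL final, added right after compounds to p53RE-bla reporter cells (4,000/well, plated 5 h earlier). 16 h at 37 C, then LiveBLAzer substrate for 2 h at room temperature in the dark; fluorescence read-out.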

[7] = p53 small molecule agonists, cell-based qHTS assay with rat liver microsomes: qHTS cell viability counter screen (AID 1963580); also: nearly all actives have a fitted effect of over 45% in size
Summary of the method: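 p53RE-bla HCT-116 cells were exposed 16 h at 37 C to compounds with rat liver microsomes (0.5 mg/mL) and NADPH (0.5 mg/mL). Viability was measured in the same wells as ATP content by CellTiter-Glo luminescence.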

[8] = p53 small molecule agonists, cell-based qHTS assay: qHTS cell viability counter screen (AID 1963581); also: nearly all actives have a fitted effect of over 45% in size; also: potency is read from the fitted curve at half-maximal effect
Summary of the method: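 p53RE-bla HCT-116 cells, compounds added 5 h after plating and incubated 16 h at 37 C. Cytotoxicity measured in the same wells as intracellular ATP by CellTiter-Glo luminescence after 30 min at room temperature.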

[9] = p53 small molecule agonists, cell-based qHTS assay (AID 1963582; active = well fitted activation curve with a large enough effect in the signal ratio in the repeat runs, not every such curve was filed as active; the % refers to the signal ratio)
Summary of the method: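 p53RE-bla reporter cells, compounds added in DMSO after 5 h plating, incubated 16 h at 37 C. Beta-lactamase read via 2 h room-temperature LiveBLAzer B/G FRET substrate, fluorescence intensity.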

[10] = target: Beta-2 adrenergic receptor (Homo sapiens) (UniProt P07550); experiment: Adrenergic beta2 receptor (ADRB2) small molecule antagonists, cell-based qHTS assay (AID 1963592); also: series mostly up to about 92 µM; nearly all actives have a fitted effect of over 50% in size
Beta-2 adrenergic receptor (Homo sapiens), sequence (P07550 whole entry, looked up): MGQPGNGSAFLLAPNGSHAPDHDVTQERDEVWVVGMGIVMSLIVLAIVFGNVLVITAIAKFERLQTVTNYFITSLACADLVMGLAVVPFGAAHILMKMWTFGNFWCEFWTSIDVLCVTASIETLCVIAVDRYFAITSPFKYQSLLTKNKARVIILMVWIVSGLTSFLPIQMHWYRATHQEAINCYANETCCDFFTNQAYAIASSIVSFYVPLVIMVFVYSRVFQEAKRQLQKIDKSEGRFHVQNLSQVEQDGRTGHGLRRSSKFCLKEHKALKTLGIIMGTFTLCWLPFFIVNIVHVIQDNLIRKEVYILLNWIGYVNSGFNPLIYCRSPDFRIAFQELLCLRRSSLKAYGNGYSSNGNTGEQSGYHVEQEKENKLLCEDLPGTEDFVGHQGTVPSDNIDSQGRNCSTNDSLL
Summary of the method: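 Cells (CHO, stable ADRB2 overexpression) incubated 18-20hr at 37C; compounds added from DMSO; agonist mix (1nM isoproterenol, 100uM IBMX, 25uM Ro-20-1724) added; 0.5hr RT; d2-cAMP and anti-cAMP-cryptate added; 1hr RT; 665/615 nm read.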

[11] = target: Beta-2 adrenergic receptor (Homo sapiens) (UniProt P07550); experiment: Adrenergic beta2 receptor (ADRB2) small molecule agonists, cell-based qHTS assay (AID 1963593);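 also: CHO cells stably overexpressing human ADRB2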
Summary of the method: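 CHO cells stably over-expressing ADRB2 were plated overnight at 37C, then dosed with compounds plus a stimulation mix containing 100uM IBMX and 25uM Ro-20-1724 for 0.5hr at room temperature. cAMP was measured by HTRF competition, 1hr.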

[12] = target: D(2) dopamine receptor (Homo sapiens) (UniProt P14416); experiment: Dopamine D2 receptor (DRD2) small molecule agonists, cell-based qHTS assay (AID 1963594); also: nearly all actives have a fitted effect of over 35% in size
D(2) dopamine receptor (Homo sapiens), sequence (P14416 whole entry, looked up): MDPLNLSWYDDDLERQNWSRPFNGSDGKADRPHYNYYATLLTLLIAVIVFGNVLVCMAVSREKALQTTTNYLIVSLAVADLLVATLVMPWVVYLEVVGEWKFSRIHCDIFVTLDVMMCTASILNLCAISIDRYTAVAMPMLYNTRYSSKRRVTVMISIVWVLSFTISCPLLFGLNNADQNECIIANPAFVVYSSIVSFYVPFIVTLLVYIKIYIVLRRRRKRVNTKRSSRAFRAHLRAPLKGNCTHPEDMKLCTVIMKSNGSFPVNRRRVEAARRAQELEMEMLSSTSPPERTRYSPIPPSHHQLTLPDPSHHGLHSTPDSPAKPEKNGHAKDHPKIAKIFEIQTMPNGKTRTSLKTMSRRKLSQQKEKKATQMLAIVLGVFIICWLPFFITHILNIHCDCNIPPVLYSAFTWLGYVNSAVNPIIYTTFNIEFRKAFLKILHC
Summary of the method: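 HEK293 cells stably expressing human DRD2, pre-treated with PDE inhibitor Ro20-1724 (0.1 mM final) and compound 10 min at room temperature, then stimulated with NKH477 (200nM […]) for 30 min. cAMP read by HTRF (665/620 nm).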

[13] = target: D(2) dopamine receptor (Homo sapiens) (UniProt P14416); experiment: Dopamine D2 receptor (DRD2) small molecule antagonists, cell-based qHTS assay (AID 1963595; active = well fitted inhibition curve with a large enough effect in the signal ratio in the repeat runs, with a control signal flat; the % refers to the signal ratio)
Summary of the method: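 Antagonism was scored as restored cAMP in HEK293-DRD2 cells. These cells were stimulated with 200 nM NKH477 and 12 nM quinpirole for 30 min at room temperature, in the presence of 0.1 mM Ro20-1724.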

[14] = p53 small molecule agonists, cell-based qHTS assay with human liver microsomes: qHTS cell viability counter screen (AID 1963579); also: nearly all actives have a fitted effect of over 45% in size
Summary of the method: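 Metabolic activation used human liver microsomes and NADPH, both 0.5 mg/mL final, over 16 hours at 37 C on p53RE-bla cells (4,000/well). Cytotoxicity measured by CellTiter-Glo luminescence, 30 min at room temperature.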

[15] = target: 5-hydroxytryptamine receptor 2A (Homo sapiens) (UniProt P28223); experiment: 5-hydroxytryptamine receptor 2A (HTR2A) small molecule antagonists, cell-based qHTS assay (AID 1963586); also: nearly all actives have a fitted effect of over 45% in size
5-hydroxytryptamine receptor 2A (Homo sapiens), sequence (P28223 whole entry, looked up): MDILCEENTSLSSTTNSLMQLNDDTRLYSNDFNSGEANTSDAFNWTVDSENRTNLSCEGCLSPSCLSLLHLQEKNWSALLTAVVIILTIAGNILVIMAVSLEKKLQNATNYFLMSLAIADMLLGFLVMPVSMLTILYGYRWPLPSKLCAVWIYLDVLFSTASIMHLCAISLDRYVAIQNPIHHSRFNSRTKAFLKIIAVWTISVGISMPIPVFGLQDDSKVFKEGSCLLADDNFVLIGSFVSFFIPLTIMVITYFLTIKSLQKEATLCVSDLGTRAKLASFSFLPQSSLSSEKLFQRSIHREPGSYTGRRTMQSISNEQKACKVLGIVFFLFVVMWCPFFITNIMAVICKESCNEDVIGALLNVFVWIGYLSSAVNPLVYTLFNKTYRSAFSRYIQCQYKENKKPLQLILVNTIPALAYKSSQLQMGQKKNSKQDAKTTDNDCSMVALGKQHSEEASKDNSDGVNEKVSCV
Summary of the method: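 Antagonist-mode intracellular calcium assay: DOI (4 nM) added after 5 min compound pre-incubation at room temperature to dye-loaded HTR2A-CHO cells. Fluorescence followed for 3 min, sampled every second.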

[16] = target: 5-hydroxytryptamine receptor 2A (Homo sapiens) (UniProt P28223); experiment: 5-hydroxytryptamine receptor 2A (HTR2A) small molecule agonists, cell-based qHTS assay (AID 1963587); also: nearly all actives have a fitted effect of over 30% in size
Summary of the method: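 CHO cells stably expressing human HTR2A, plated 18 h, loaded with calcium dye 1 h at 37 C. Agonist mode: compounds added and intracellular calcium fluorescence recorded kinetically for 2 min at 1 sec intervals.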

[17] = target: Muscarinic acetylcholine receptor M1 (Homo sapiens) (UniProt P11229); experiment: Cholinergic receptor muscarinic 1 (CHRM1) small molecule antagonists, cell-based qHTS assay (AID 1963588); also: nearly all actives have a fitted effect of over 40% in size
Muscarinic acetylcholine receptor M1 (Homo sapiens), sequence (P11229 whole entry, looked up): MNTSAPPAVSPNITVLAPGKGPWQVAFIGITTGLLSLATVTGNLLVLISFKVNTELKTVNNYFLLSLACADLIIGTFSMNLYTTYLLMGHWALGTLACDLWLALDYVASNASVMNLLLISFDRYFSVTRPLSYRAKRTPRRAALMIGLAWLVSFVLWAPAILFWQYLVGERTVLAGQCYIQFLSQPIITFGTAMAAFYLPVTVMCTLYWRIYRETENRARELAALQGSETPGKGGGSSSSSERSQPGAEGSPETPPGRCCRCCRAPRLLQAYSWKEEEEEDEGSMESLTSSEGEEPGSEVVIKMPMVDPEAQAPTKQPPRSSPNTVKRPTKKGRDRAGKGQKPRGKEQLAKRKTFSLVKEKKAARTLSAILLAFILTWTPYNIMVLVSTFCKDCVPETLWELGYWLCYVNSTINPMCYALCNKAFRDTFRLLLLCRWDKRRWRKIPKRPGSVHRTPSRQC
Summary of the method: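 CHRM1-CHO calcium-flux assay, antagonist mode. Cells were seeded 18 h, dye-loaded 1 h at 37 C and given compound for 5 min at RT, then acetylcholine was added at 50nM. FDSS fluorescence was read 3 min; 15 concentrations, three runs.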

[18] = cAMP Responsive Elements (CRE) small molecule agonists, cell-based qHTS assay (AID 1963590)
Summary of the method: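 CRE-bla HEK 293T cells, 2,000/well in DMEM with 10% dialyzed FBS and 25 mM HEPES, pre-incubated 18 h at 37 C, then exposed to compound 3 h at 37 C. Beta-lactamase reporter read with LiveBLAzer B/G FRET substrate after 2 h at room temperature.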

[19] = cAMP Responsive Elements (CRE) small molecule antagonists, cell-based qHTS assay (AID 1963591; active = well fitted inhibition curve with a large enough effect in the signal ratio in the repeat runs, not every such curve was filed as active; the % refers to the signal ratio)
Summary of the method: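 CRE-bla HEK293T cells plated 18 h, then given compound plus NKH477 at 0.25 uM final for 3 h at 37C. Beta-lactamase reporter read with LiveBLAzer B/G FRET substrate after 2 h at room temperature.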

[20] = target: Muscarinic acetylcholine receptor M1 (Homo sapiens) (UniProt P11229); experiment: Cholinergic receptor muscarinic 1 (CHRM1) small molecule agonists, cell-based qHTS assay (AID 1963589); also: nearly all actives have a fitted effect of over 35% in size
Summary of the method: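 CHO cells stably expressing human CHRM1 were loaded with calcium dye for 1 h at 37 C, then compound was added in agonist mode. Intracellular calcium fluorescence was followed kinetically at 1 s intervals. Fifteen concentrations were tested in three independent runs.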

Compound	Potency [1]	Potency [2]	outcome [3]	outcome [4]	Potency [5]	Potency [6]	Potency [7]	Potency [8]	Potency [9]	Potency [10]	Potency [11]	Potency [12]	Potency [13]	Potency [14]	Potency [15]	Potency [16]	Potency [17]	Potency [18]	Potency [19]	Potency [20]
CC(=O)OCC(=O)[C@@]1(OC(C)=O)[C@@H](C)C[C@H]2[C@@H]3C[C@H](F)C4=CC(=O)C=C[C@]4(C)[C@@]3(F)[C@@H](O)C[C@@]21C	inactive	inactive	inactive	inactive	inactive	inactive	inactive	inactive	inactive	inactive	inactive	inactive	inactive							
CCOC(=N)CC(=O)OCC	inactive	inactive	inactive		inactive	inactive	inactive	inactive		inactive		inactive	inactive	inactive	inactive	inactive	inactive	inactive	inactive	
C=CC(=O)OCCOCC(CC)(COCCOC(=O)C=C)COCCOC(=O)C=C	31.9 µM (active)	12.7 µM (active)	inactive	inactive	inactive	inactive	inactive			inactive		inactive	inactive		inactive	inactive	inactive			inactive
CC(C)(C)c1ccccc1	inactive	inactive	inactive		inactive	inactive	inactive	inactive	inactive	inactive		inactive			inactive	inactive	inactive	inactive	inactive	inactive
CC(C)(C)OC(=O)c1ccccc1C(=O)O	inactive	inactive	inactive		inactive	inactive	inactive	inactive	inactive	inactive		inactive		inactive		inactive	inactive	inactive	inactive	inactive
CC(C)(O)CCCC1=CCC(C=O)CC1 (stereo not given)	inactive	inactive	inactive	inactive	inactive	inactive	inactive	inactive	inactive	inactive		inactive	inactive			inactive	inactive		inactive	inactive
CC1=C(C(=O)OC(C)C)C(c2cccc([N+](=O)[O-])c2)C(C(=O)OC2CN(C(c3ccccc3)c3ccccc3)C2)=C(N)N1 (stereo not given)	8.41 µM (active)	inactive	inactive		inactive	inactive	inactive	11.2 µM (active)		inactive	inactive	inactive		inactive	inactive	inactive	inactive			inactive
CCCCOC(=O)C(C)CC (stereo not given)	inactive	inactive	inactive		inactive	inactive	inactive	inactive	inactive	inactive		inactive	inactive	inactive		inactive	inactive	inactive	inactive	inactive
CC(C)=CCC1C(=O)N(c2ccccc2)N(c2ccccc2)C1=O	inactive	29.8 µM (active)	inactive	inactive	inactive		inactive	inactive			inactive	inactive			inactive	inactive	inactive		inactive	inactive
C=C(C)CCO	inactive	inactive		inactive	inactive	inactive	inactive	inactive	inactive	inactive		inactive	inactive	inactive	inactive	inactive	inactive	inactive	inactive	inactive
CN1CCN(c2c(F)cc3c(=O)c(C(=O)O)cn4c3c2SCC4)CC1	inactive	inactive	inactive	inactive		inactive	inactive			inactive	inactive		inactive	inactive	inactive	inactive	inactive			inactive
CCN(CC)CCOc1ccc(C(O)(Cc2ccc(Cl)cc2)c2ccc(C)cc2)cc1 (stereo not given)	26.6 µM (active)	inactive	inactive	inactive	inactive		inactive		inactive	inactive	inactive	inactive		inactive	inactive					
CCC(CO)(CO)[N+](=O)[O-]	inactive	inactive		inactive	inactive	inactive	inactive	inactive	inactive		inactive	inactive		inactive	inactive	inactive	inactive	inactive	inactive	
O=c1[nH]ncc2ccccc12	inactive	inactive		inactive	inactive	inactive	inactive	inactive	inactive	inactive		inactive	inactive	inactive	inactive	inactive		inactive	inactive	inactive
CCC1(C)C(=O)N(Cl)C(=O)N1Cl (stereo not given)	inactive	inactive	inactive		inactive	inactive	inactive	inactive	inactive	inactive		inactive	inactive	inactive	inactive	inactive	inactive	inactive	inactive	inactive
CCCCCCn1c(=O)c2c(ncn2C)n(C)c1=O	inactive	inactive	inactive	inactive	inactive		inactive	inactive	inactive	inactive		inactive	inactive	inactive	inactive	inactive	inactive	inactive	inactive	inactive
